± gives the standard deviation.
How the values were obtained:
[1] = test system: MILI (PIWIL2) piRISC loaded with piRNA #1 (26 nt); assay: pre-steady-state target cleavage rate (min^-1); guide: piRNA #1 5'p-UGAGGUAGUAGGUUGUAUAGUAUCCA; higher = faster piRNA-guided slicing of the target; details: auxiliary factor: 500 nM mouse GTSF1;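 further: 1 nM active piRISC with 0.1 nM target library at 33 °C single turnover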
Summary of the method: (§1)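 At 33 °C in HEPES–potassium acetate buffer, a transcribed, DNA-blocked target RNA library […] was exposed for 0–8 or 0–960 min to 1 nM active affinity-purified piRISC carrying a single synthetic guide, with or without 500 nM GTSF1 partner protein. Uncleaved targets were sequenced and normalised to depth and to weakly complementary targets. With three trials pooled and k3 capped at 0.0001 min^-1, a burst-and-steady-state fit produced the pre-steady-state cleavage rate.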

[2] = test system: EfPiwi piRISC loaded with piRNA #1 (26 nt); assay: pre-steady-state target cleavage rate (min^-1); auxiliary factor: 500 nM Ephydatia muelleri Gtsf1; guide: piRNA #1 5'p-UGAGGUAGUAGGUUGUAUAGUAUCCA; MIWI and MILI are mouse PIWI proteins and EfPiwi is from a freshwater sponge; tags in brackets are library labels; higher = faster piRNA-guided slicing of the target
Summary of the method: as §1

Row | Sequence | pre-steady-state target cleavage rate [1] | pre-steady-state target cleavage rate [2]
1 | GGAGUGCAUACUAUACAACCUACUACCUGA | 0.09 ± 0.011 | 0.00576 ± 0.0029
2 | GGAGACGAUACUUUACAACCUACUACGUCA | 0.0766 ± 0.011 | 0.00279 ± 0.0019
3 | GGAGUGCAUACUAUACUACCUACUACCUCA | 0.161 ± 0.0089 | 0.00588 ± 0.0029
4 | GGAGACCUUACUAUACAACCUCCUACCUCA | 0.0597 ± 0.01 | 0.00545 ± 0.003
5 | GGAGACCAUACUCAUACAACCUACUACCUCA | 0.119 ± 0.013 | 0.0108 ± 0.0052
6 | GGAGACCAUACUAUAACAACCUACUACCUCA | 0.133 ± 0.012 | 0.00662 ± 0.0038
7 | GGAGACCUUACUAUACAACCUACUACCUUCA | 0.16 ± 0.015 | 0.0532 ± 0.019
8 | GGAGAGGAUGACUAUACAACCUACUACCUCA | 0.0775 ± 0.015 | 0.01 ± 0.006
9 | GGAGUUGGAUACUAUACAACCUACUACCUCA | 0.184 ± 0.023 | 0.197 ± 0.056
10 | GGAGACGAUACAAUACAACCUACUACCACA | 0.204 ± 0.019 | 0.00392 ± 0.0029
11 | GGAGAGGUUACUAUACAACCUACUUCCUCA | 0.00348 ± 0.0029 | 0.0033 ± 0.002
12 | GGAGUGGAUACUAUACAUCGUACUACCUCA | 0.0624 ± 0.0061 | 0.0051 ± 0.0023
13 | GGAGACGAUACUAUAGAACCAACUACCUCA | 0.00326 ± 0.0028 | 0.00377 ± 0.002
14 | GGAGACGAUAGUAUACAACCUACAACCUCA | 0.106 ± 0.011 | 0.00195 ± 0.0018
15 | GGAGUGGAUACUAUACAUCCUAGUACCUCA | 0.103 ± 0.019 | 0.00411 ± 0.0015
16 | GGAGAGGAUACUAUUCAACCUUCUACCUCA | 0.00949 ± 0.0023 | 0.0031 ± 0.0028
17 | GGAGAGGAUACUAUACAACUUACUACCUCA | 0.0186 ± 0.0027 | 0.0083 ± 0.0042
18 | GGAGACGAUACAAAACAACCUACUACCUCA | 0.149 ± 0.018 | 0.00359 ± 0.0033
19 | GGAGACCAUACUAUACAACCUACAACCUGA | 0.0179 ± 0.0095 | 0.00439 ± 0.0042
20 | GGAGACGAUACUAUACAACCAACAACCUCA | 0.00726 ± 0.0036 | 0.00278 ± 0.0019

Row | Sequence | pre-steady-state target cleavage rate [1] | pre-steady-state target cleavage rate [2]
21 | GGAGUGGUUACUAUUCAACCUACUACCUCA | 0.202 ± 0.012 | 0.00293 ± 0.0021
22 | GGAGACCUAUGUAUACAACCUACUACCUCG [g2:g19:cont:t1G] | 0.0649 ± 0.0098 | 0.00909 ± 0.0048
23 | GGAGACCAUACUAUACAACCUACUACCGCA | 0.203 ± 0.025 | 0.00689 ± 0.0023
24 | GGAGACCUAUGGAUACAACCUACUACCUCA | 0.0189 ± 0.0046 | 0.00946 ± 0.005
25 | GGAGACCUAACUAUACAACCUACUACCCA | 0.0749 ± 0.027 | 0.00326 ± 0.0026
26 | GGAGAGGAUACUAUACAAGCAACUACCUCA | 0.00819 ± 0.0023 | 0.00405 ± 0.0022
27 | GGAGAGGUUACUAUACUACCUACUACCUCA | 0.151 ± 0.011 | 0.00488 ± 0.0024
28 | GGAGUGGAUACUAUACAACCUACUAUCCUCA | 0.05 ± 0.0077 | 0.00685 ± 0.0028
29 | GGAGACGAUACUAUAUCAACCUACUACCUCA | 0.123 ± 0.013 | 0.0198 ± 0.0082
30 | GGAGACCAUACUAAUACAACCUACUACCUCA | 0.124 ± 0.014 | 0.0159 ± 0.0066
31 | GGAGACGAUAGUAUACAACCUACUACCUGA | 0.113 ± 0.017 | 0.0032 ± 0.0023
32 | GGAGUGGAUAGUAUACAACCUACUACGUCA | 0.0386 ± 0.0083 | 0.00277 ± 0.0018
33 | GGAGACGUUUCUAUACAACCUACUACCUCA | 0.105 ± 0.013 | 0.0117 ± 0.0062
34 | GGAGACCAUUCUAUACAACCUACUACCUGA | 0.0973 ± 0.016 | 0.00652 ± 0.0034
35 | GGAGACGUUACUAUAGAACCUACUACCUCA | 0.154 ± 0.014 | 0.0026 ± 0.0023
36 | GGAGACGAAACUAUACAUCCUACUACCUCA | 0.255 ± 0.026 | 0.00655 ± 0.0027
37 | GGAGUGGAUUCUAUACAACCUACUACCUCA | 0.175 ± 0.0091 | 0.00893 ± 0.0047
38 | GGAGAGGAUAGUAUACAUCCUACUACCUCA | 0.0609 ± 0.011 | 0.00316 ± 0.0022
39 | GGAGUGCAUACUAUACAACCUAGUACCUCA | 0.0477 ± 0.0091 | 0.00414 ± 0.0018
40 | GGAGACGAUACUAUACAACCUACUACCCUCA | 0.176 ± 0.021 | 0.00506 ± 0.0015

Row | Sequence | pre-steady-state target cleavage rate [1] | pre-steady-state target cleavage rate [2]
41 | GGAGACCAUACUAUACAACCAACUACGUCA | 0.00313 ± 0.003 | 0.00504 ± 0.004
42 | GGAGUGGAUACUAUACAACCUACUACCUCG [g2:g26:cont:t1G] | 0.164 ± 0.011 | 0.0718 ± 0.025
43 | GGAGACCUUACUAUACAACCUACUACCUCG [g2:g22:cont:t1G] | 0.173 ± 0.015 | 0.062 ± 0.022
44 | GGAGACCUAACUAUAUAACCUACUACCUCA | 0.117 ± 0.015 | 0.0063 ± 0.0034
45 | GGAGAGGUUACUAUACAACCUACUACCACA | 0.0673 ± 0.0096 | 0.00331 ± 0.0014
46 | GGAGACGUUACUAUACAACCUACUACCUCA | 0.186 ± 0.014 | 0.0209 ± 0.0092
47 | GGAGACCUAACUAUACAACCUACUACCUCU [g2:g21:cont:t1U] | 0.152 ± 0.025 | 0.915 ± 0.29
48 | GGAGUGGAUACUAUACAUCCUACUACGUCA | 0.0364 ± 0.0082 | 0.0038 ± 0.0013
49 | GGAGACCUAACGUAUACAACCUACUACCUCA | 0.0292 ± 0.012 | 0.0505 ± 0.021
50 | GGAGACGUUACUAUACAACCUAGUACCUCA | 0.0428 ± 0.0087 | 0.00427 ± 0.0015
51 | GGAGACCUAUGAUUACAACCUACUCACCUCA | 0.00473 ± 0.0023 | < 0.0001
52 | GGAGAGGAUACAAUACAACCUACUAGCUCA | 0.068 ± 0.011 | 0.00253 ± 0.0018
53 | GGAGAGGAUUCUAUACAACGUACUACCUCA | 0.028 ± 0.0028 | 0.00249 ± 0.0021
54 | GGAGACGAUUCUAUACAUCCUACUACCUCA | 0.267 ± 0.018 | 0.00332 ± 0.0024
55 | GGAGACCAUACUAUACAACCUUCUUCCUCA | 0.00848 ± 0.0038 | 0.00613 ± 0.0044
56 | GGAGUGGAUACUAUACACCUACUACCUCA | 0.0342 ± 0.0053 | 0.157 ± 0.056
57 | GGAGACCAUACUAUACAACCUACUACCUCC [g2:g23:cont:t1C] | 0.187 ± 0.017 | 0.0109 ± 0.0042
58 | GGAGACCUAUCUAUACACCCUACUACCUCA | 0.0257 ± 0.006 | 0.00728 ± 0.0037
59 | GGAGUGGAUACUAUAGAAGCUACUACCUCA | 0.19 ± 0.011 | 0.00277 ± 0.0019
